PubChem BioAssay (NCI)
The panel holds about 83,000 compounds, 20% with a hit somewhere; the sample as a whole holds those more often.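 Percent growth is the endpoint: 0 to 100 indicates growth inhibition (40 means 60% inhibition), 0 means no net growth, and negative values indicate cell death.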 Unmarked numbers belong to inactive results. Active and inactive are the calls of the source. Rule for the calls: active = growth percent below 10; inactive = the rest.

Key:
Assay in all cases: NCI-60 one-dose screen, 48 h (100 = growth as untreated, 0 = no growth, -100 = all killed)
Settings in all cases: 10 µM
DU-145 prostate = tested on: DU-145 prostate
K-562 leukemia = tested on: K-562 leukemia
MALME-3M melanoma = tested on: MALME-3M melanoma
MDA-MB-231 breast = tested on: MDA-MB-231 breast
RXF 393 renal = tested on: RXF 393 renal
SF-268 CNS = tested on: SF-268 CNS
SF-295 CNS = tested on: SF-295 CNS
SF-539 CNS = tested on: SF-539 CNS
UACC-257 melanoma = tested on: UACC-257 melanoma
M14 melanoma = tested on: M14 melanoma
HCT-15 colon = tested on: HCT-15 colon
HT29 colon = tested on: HT29 colon
SNB-75 CNS = tested on: SNB-75 CNS
SNB-19 CNS = tested on: SNB-19 CNS
U251 CNS = tested on: U251 CNS
PC-3 prostate = tested on: PC-3 prostate
LOX IMVI melanoma = tested on: LOX IMVI melanoma
SK-MEL-28 melanoma = tested on: SK-MEL-28 melanoma
UACC-62 melanoma = tested on: UACC-62 melanoma
SK-MEL-5 melanoma = tested on: SK-MEL-5 melanoma

Structure (SMILES)	growth (DU-145 prostate)	growth (K-562 leukemia)	growth (MALME-3M melanoma)	growth (MDA-MB-231 breast)	growth (RXF 393 renal)	growth (SF-268 CNS)	growth (SF-295 CNS)	growth (SF-539 CNS)	growth (UACC-257 melanoma)	growth (M14 melanoma)	growth (HCT-15 colon)	growth (HT29 colon)	growth (SNB-75 CNS)	growth (SNB-19 CNS)	growth (U251 CNS)	growth (PC-3 prostate)	growth (LOX IMVI melanoma)	growth (SK-MEL-28 melanoma)	growth (UACC-62 melanoma)	growth (SK-MEL-5 melanoma)
CC[C@H]1OC(=O)[C@H](C)[C@@H](O[C@H]2C[C@@](C)(OC)[C@@H](O)[C@H](C)O2)[C@H](C)[C@@H](O[C@@H]2O[C@H](C)C[C@H](N(C)C)[C@H]2O)[C@](C)(OC)C/C(C)=C2/O[C@@]1(C)C=C2C	76.9%	-19.6% (active)	-80% (active)	-44.2% (active)	21.3%	64.1%	95.5%	64.7%	17.7%	-75.1% (active)	-33.5% (active)	-7.11% (active)	49.1%	57.4%	2.36% (active)	53.3%	-85.1% (active)	-57.1% (active)		
O=C1c2ccccc2C(=O)c2c1ccc(C(Br)Br)c2Cl	33.1%	-28.9% (active)	-70.9% (active)	-41.9% (active)	36.2%	-19.1% (active)	90.5%	69.9%	100%	10.7%	44%	52.5%	91.4%	42.9%	-26% (active)	40.5%	-84.4% (active)	92.3%	47.2%	
C/C(=C/CCC(C)[C@@H]1CC[C@]2(C)C3=C(CC[C@@]12C)[C@@]1(C)CCC(=O)C(C)(C)[C@@H]1CC3)C(=O)O (stereo partly specified)	-92.3% (active)	-16.1% (active)	-88.9% (active)	-76.8% (active)	-90.2% (active)	-92.2% (active)	-90.5% (active)	-76% (active)	-57.5% (active)	-76.8% (active)	-66.6% (active)	-65.8% (active)	-68.1% (active)	-78.1% (active)		-29.8% (active)	-53.9% (active)	-83.9% (active)	-92.4% (active)	-98.2% (active)
CC(=O)OC1C=CC(OC(C)=O)O1 (stereo unspecified)	101%	91.1%	89.7%	97.7%	112%	97.4%	93.5%	112%	94%	89.5%	95.4%	91.5%	95.3%	104%	88.6%	92.7%	80.4%	110%	84.4%	
CN1CCN(CCC(=O)Nc2cccc(-n3cc(-c4ccncc4)c(-c4ccc(Cl)c(O)c4)n3)c2)CC1	25.8%	12.8%	47.6%	-72% (active)	30%	50.8%	19.3%	-4.71% (active)	46.3%	12.3%	39.3%	4.91% (active)	24.5%	55%	32.4%	29.3%	15.7%	57.7%	46.9%	
CS(=O)(=O)c1nccc(-c2c(-c3cccc(OCc4ccc(F)cc4)c3)nc3sccn23)n1	-53.8% (active)	47.3%	60.4%	77.5%	79.6%	90.2%	105%	104%	17%	71.2%	59.2%	82.9%	95.9%	83.2%	96.6%	59.3%	36.6%	62.8%	60.1%	
COc1ccc(-c2n[nH]nc2-c2cc(OC)c3c(c2OC)OCO3)cc1	10.2%	10.7%	61.7%	32%	-9.08% (active)	48.8%	4.67% (active)	-2.99% (active)	48%	20.6%	35.5%	4.41% (active)	4.8% (active)	51.8%	13.8%	26.3%	37%	63%	40.6%	
CCN(CC)CCOc1ccc2c(c1O)C(=O)c1ccccc1C2=O	95.4%	71.6%	109%	82.8%	77.7%	90.1%	91.5%	91.9%	94.7%	92%	74.4%	68.1%	79.1%	82.6%	77.3%	85.3%	76.6%	102%	90.5%	
